From the supplement of paper PMC7156485 come the findings set out here.
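Further: TDF is a line of transformed human dermal fibroblasts of mesenchymal origin.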

In this assay the test system is TDF. Kind of assay: H1.0 immunofluorescence intensity relative to DMSO (% of DMSO); higher = stronger H1.0 induction, active = 120 or more. The note with it: concentration: 10 µM; 24 h. A digest of the protocol:
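HCC1569 and TDF cells were seeded at 800 per well in 384-well plates in RPMI with 10% FBS and treated with compounds at 10 µM for 24 h at 37 °C, in triplicate. After fixation in 3.7% formaldehyde, cells were stained with a rabbit anti-H1.0 antibody, an AlexaFluor 647 secondary and DAPI, and six fields per well were imaged at ×10. H1.0 nuclear intensity or cell number is given as percent of the plate control, using the median of replicates, with HCC1569 values smoothed for positional effects.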
As for `O=C(Nc1ccc(Oc2ccnc3[nH]ccc23)c(F)c1)c1cccn(-c2ccc(F)cc2)c1=O`, the H1.0 immunofluorescence intensity was 95.1 (inactive). With `Nc1nnc(-c2cccc(Cl)c2Cl)c(N)n1` [Lamotrigine] the figure was 87.7 (inactive); with `Cn1cnc2c(NCc3ccccc3)nc(NCCO)nc21` [Olomoucine], 98.6 (inactive).

As for `Cc1cnc(Nc2ccc(OCCN3CCCC3)cc2)nc1Nc1cccc(S(=O)(=O)NC(C)(C)C)c1`, the H1.0 immunofluorescence intensity is 116 (inactive). With `NC(CS(=O)O)C(=O)O` [L-Cysteinesulfinic Acid] the figure was 96.7 (inactive); with `CC(C=Cc1cccc(Oc2ccc(F)cc2)c1)N(O)C(N)=O` (stereo not given), 102 (inactive); with `CC=C1C2C=C(C)CC1(N)c1ccc(=O)[nH]c1C2` (single isomer, unassigned; (-)) [(-)-Huperazine], 98.9 (inactive). For `C=C(C)C1CC=C(C(=O)O)CC1` (single isomer, unassigned; (-)) [(-)-Perillic acid] the value was 95.9 (inactive); for `COc1ccccc1O` [Guaiacol], 92.7 (inactive).

As for `O=C([O-])C=CC(O)c1ccc(Cl)cc1.[Na+]` (stereo not given), the H1.0 immunofluorescence intensity was 95.7 (inactive).

With `Br.CN=c1nc(-c2ccccc2)n(-c2ccccc2)s1`, the H1.0 immunofluorescence intensity was 90.9 (inactive).

For `CN(C)C(=O)COC(=O)Cc1ccc(OC(=O)c2ccc(N=C(N)N)cc2)cc1.CS(=O)(=O)O`, the H1.0 immunofluorescence intensity was 91.2 (inactive). For `COc1ccc(CC[C@H]2CCC[C@@H](CCc3ccc(OC)cc3)N2C[C@@H](O)CO)cc1.Cl`, the H1.0 immunofluorescence intensity is 93.3 (inactive). For `CC(C)C(CO)Nc1nc(Nc2ccc(C(=O)O)c(Cl)c2)c2ncn(C(C)C)c2n1` (stereo not given) [Purvalanol B] the value was 93.1 (inactive); for `CCCCCCCCCCCCCCCC(=O)NCCO` [Palmitoylethanolamide], 92.4 (inactive); for `Br.CN(C)CCCC1(c2ccc(F)cc2)OCc2cc(C#N)ccc21` (stereo not given) [Citalopram hydrobromide], 96 (inactive).

For `COc1cc(C2Oc3cc(C4Oc5cc(O)cc(O)c5C(=O)C4O)ccc3OC2CO)ccc1O` (stereo not given) [Silymarin], the H1.0 immunofluorescence intensity is 95.5 (inactive). Regarding `CN=C(NC#N)NCCSCc1nc[nH]c1C` [Cimetidine], the H1.0 immunofluorescence intensity is 102 (inactive).

For `CC(=O)NCCOC(=O)[C@H](Oc1cccc(C(F)(F)F)c1)c1ccc(Cl)cc1`, the H1.0 immunofluorescence intensity was 95.3 (inactive). For `C=CCSC[C@H](N)C(=O)O` [(2R)-3-(allylsulfanyl)-2-aminopropanoic acid] the value was 88.7 (inactive); for `CCC=CCC=CCC=CCC=CCC=CCCC(=O)OC(COCCCCCCCCCCCCCCCC)COP(=O)([O-])OCC[N+](C)(C)C` (stereo not given), 94.3 (inactive); for `CCN1CCCC1CNC(=O)c1cc(S(N)(=O)=O)ccc1OC` [(S)-(-)-Sulpiride], 99.8 (inactive).

Regarding `Oc1ccc(-c2c(-c3ccccc3)nn3c(C(F)(F)F)cc(C(F)(F)F)nc23)cc1`, the H1.0 immunofluorescence intensity was 154 (active).

On to `CCC1=C(C)CN(C(=O)NCCc2ccc(S(=O)(=O)NC(=O)NC3CCC(C)CC3)cc2)C1=O` (stereo not given) [Glimepiride], for which the H1.0 immunofluorescence intensity is 93.1 (inactive).

For `C=C1CCC2OC2(C)CCC2C1CC2(C)C` (stereo not given) [Caryophylline], the H1.0 immunofluorescence intensity is 105 (inactive). For `NC(=S)NCCCC(N)C(=O)O` (stereo not given) [Thiocitrulline] the value was 91.5 (inactive); for `CC(OC(=O)c1ccc(F)cc1F)C(=O)N(C)C1CCS(=O)(=O)C1` (stereo not given) [Cdk2/9 Inhibitor], 110 (inactive); for `CC(=O)c1ccc(S(=O)(=O)NC(=O)NC2CCCCC2)cc1` [Acetohexamide], 102 (inactive). For `COc1ccc(C(=O)/C(Cc2cc(OC)c(OC)c(OC)c2)=C(\C(=O)[O-])c2ccc3c(c2)OCO3)cc1.[Na+]` the value was 88.2 (inactive). For `Cc1cccc(C)c1OCC(C)N.Cl` (stereo not given) [Mexiletene hydrochloride], the H1.0 immunofluorescence intensity is 87.8 (inactive). With `O=c1cc(N2CCOCC2)oc2c1ccc1ccccc12` [NU 7026 - 2-(4-Morpholinyl)-4H-naphthol[1,2-b]pyran-4-one] the figure was 94 (inactive); with `C=C(c1ccc(C(=O)O)cc1)c1cc2c(cc1C)C(C)(C)CCC2(C)C` [Bexarotene], 84 (inactive); with `Nc1cc(=O)nc(N)[nH]1` [2,6-Diamino-4-pyrimidinone], 93.6 (inactive). With `CC(=O)C1(O)CCC2C3CCC4=CC(=O)CCC4(C)C3CCC21C` (stereo not given) [17- Hydroxyprogesterone] the figure was 94 (inactive); with `C[n+]1cc2c3c(ccc2c2ccc4cc5c(cc4c21)OCO5)OCO3` [Sanguinarine], 98.2 (inactive).

Take `CCCOc1ccc(C=C2SC(=O)NC2=O)cc1` [PIM1/2 Kinase Inhibitor VI]: the H1.0 immunofluorescence intensity was 103 (inactive). Regarding `O=C(O)CN(CCN(CC(=O)O)CC(=O)O)CCN(CC(=O)O)CC(=O)O` [Diethylenetriaminepentaacetic acid], the H1.0 immunofluorescence intensity was 95.1 (inactive). For `O=[N+]([O-])c1cccc2cn[nH]c12` [7-Nitroindazole] the value was 90.5 (inactive); for `O=C(NC(CO)C(O)c1ccc([N+](=O)[O-])cc1)C(Cl)Cl` (stereo not given) [Chloramphenicol], 93.1 (inactive); for `O=C(O)[C@H]1C[C@H](C(=O)O)N1` (relative stereo) [trans-Azetidine-2,4-dicarboxylic acid], 91.5 (inactive).
